These compounds were tested against Glucose transporter (Leishmania mexicana) (UniProt O61059) (assay: ST_JUDE_LEISH: Cytotoxicity at 2uM final concentration against transgenic Leishmania Mexicana promastigotes LmGT2 that are glucose transport deficient and complemented with the L. Mexicana glucose transporter 2. Activity is measured by DNA content using SYBR green in vitro).
Type: functional

Compound | inhibition [%]
CCN1CCN(c2cc(C)c3cc(NC(=O)c4cccc([N+](=O)[O-])c4)ccc3n2)CC1 | -1.42
CCCCCCCC1CC(CC(=O)Nc2ccnc3ccc(OC)cc23)CN1 (stereo not given) | 0.67
CC(C)CCN1CCC(Oc2ccc(NC(=O)c3ccsc3)cc2Cl)CC1 | 1.45
CN(Cc1cccc(O)c1)C1CCN(c2cc(NC(=O)c3ccc(F)cc3)ccn2)CC1 | 3.78
O=C(N[C@@H](Cc1ccccc1)C(=O)NCc1cccc2ccccc12)c1ccc(O)c(-c2ccc(Cl)c(Cl)c2)c1 | 0.79
O=C(NCCCNc1ccnc2cc(Cl)ccc12)c1ccccc1F | 4.23
O=C(Nc1cccc(C(F)(F)F)c1)c1cccc(S(=O)(=O)NCC2CCCN(Cc3ccccc3)C2)c1 (stereo not given) | 1.71
O=C(C=Cc1ccc(Cl)c(Cl)c1)NCCCCCN1CCC(CCCNS(=O)(=O)c2ccc(F)cc2)CC1 | -0.43
CCOC(=O)c1cnc2c(OC)cc(OC)c(Cl)c2c1Nc1ccccc1 | 6.19
CC(=O)N[C@H](C(=O)Nc1ccc(-c2ccc(-c3nc4cc(C(F)(F)F)ccc4[nH]3)s2)cc1)C(C)C | 4.22
COc1ccc(C(=O)Nc2ccc(Cl)cc2C(=O)Nc2ccncc2)cc1 | -0.77
NC1CCN(Cc2ccc(-c3ccc(-c4nc5ccccc5[nH]4)cc3)cc2)C1 (stereo not given) | 5.07
Cc1nc2ccc(Nc3nccc(-c4c(-c5cccc(NC(=O)c6c(F)cccc6F)c5)nn5ccccc45)n3)cc2nc1C | -1.39
COc1cc(Nc2ccnc3cc(-c4ccccn4)ccc23)cc(OC)c1OC | 5.6
COc1cccc(C(=O)NCCOc2ccccc2)c1Oc1ccccc1 | 5.15
COc1cccc(C2CCN(CCN3CCC(CNC(=O)c4ccc(-c5ccc(C(F)(F)F)cc5)cc4)CC3)CC2)c1 | 1.17
Cc1ccccc1C1CCN(C2CCC(NC(=O)/C=C/c3ccc(C#N)cc3)CC2)CC1 (stereo not given) | 5.03
C=CCOc1cccc2c1CCN(CCN1CCC(NC(=O)c3ccc(-c4ccc(Cl)cc4)cc3)CC1)C2 | 9.23
Cc1nc(-c2ccc(-c3ccc(NC(=O)c4coc5ccc(N6CC(C)N(C)C(C)C6)cc45)cc3)c(C)c2)no1 (stereo not given) | 3.28
COc1ccc2ccccc2c1C=NN=c1cc[nH]c2ccc(F)cc12 | 7.98

Compound | inhibition [%]
O=C(NCc1ccc(F)cc1)Nc1ccc(-c2cccc(-c3nc4cc(C(F)(F)F)ccc4[nH]3)c2)cc1 | -0.05
Cc1cccc(Cn2ccc3c(N)nc(N)nc32)c1 | 3.04
Cc1cccc(CN2CCCN(Cc3ccc(C(=O)Nc4ccc(C)c(F)c4)cc3)CC2)c1 | 2.11
CCOC(=O)c1ccc(-n2c(C)cc(C=C3SC(=Nc4ccccc4)N(C4CCCC4)C3=O)c2C)cc1 | 4.67
Cc1[nH]c(C)c(-c2csc3ccccc23)c(=O)c1Cl | 3.61
COc1ccc(C(=O)CCC(=O)N(CCSC(C)(C)C)Cc2ccc(-c3ccc(CNCCc4ccc(S(C)(=O)=O)cc4)cn3)cc2)cc1F | 7.07
O=S(=O)(c1ccccc1)C1CC1 | -0.5
CC(C)CCN1CCCN(Cc2ccc(C(=O)Nc3ccc(Cl)cc3)cc2)CC1 | 11.6
COc1ccc(C2C(C(=O)OC3CCCCC3)=C(C)NC3=C2C(=O)CCC3)cc1Br (stereo not given) | 1.36
Cc1cc2[nH]c(-c3ccc(C(=O)NCCCN4CCN(c5cccc(Cl)c5)CC4)cc3F)nc2cc1Cl | -0.02
COc1ccc2nc(-c3cccc(C)n3)nc(Nc3ccncc3)c2c1 | 2.21
COc1ccc(NC(=O)c2cccc(Br)c2)cc1N1CCN(CCCCCCCN2CCN(c3cc(NC(=O)c4cccc(Br)c4)ccc3OC)CC2)CC1 | 0.78
O=C(Nc1cc(C(F)(F)F)cc(C(F)(F)F)c1)NC(CCCN1CCC2(CC1)OCc1ccccc12)c1ccc(Cl)c(Cl)c1 (stereo not given) | -0.66
COc1ccc(S(=O)(=O)N2CCC3(CC2)OCC(=O)NC3c2ccc(Cl)c(Cl)c2)cc1 (stereo not given) | 0.92
O=C(NCCCCN1CCC(c2ccc(Br)cc2)CC1)c1ccc(NC(=O)c2ccc(Cl)cc2)cc1 | -1.89
CCOc1ccc(C(C)NC(=O)C2COc3ccccc3O2)cc1OCC (stereo not given) | 2.93
Cc1cccc2nc(-c3cccc(-c4ccc(NC(=O)C5CC(=O)Nc6ccccc65)cc4)c3)[nH]c12 (stereo not given) | 0.15
Cc1ccc(F)cc1S(=O)(=O)Nc1ccc(CCN2CCC(N3CCCCC3)CC2)cc1 | 1.36
Cc1ccc(NC(=O)c2ccc(CN3CCCN(Cc4cccc(O)c4)CC3)cc2)cc1 | 1.37
CCOc1ccc(OCC(=O)Nc2nc(-c3ccc(OC)cc3)c(C)s2)cc1 | 1.45

Reference: ChEMBL document CHEMBL3433997, “St. Jude Leishmania screening dataset” (2016)
